Measured values: PubChem BioAssay (NCATS)
Inconclusive results are not listed. The source made the active and inactive calls. The call rests on the fitted dose curve; in most records, active means well fitted inhibition curve with a large enough effect; inconclusive means small, poorly fitted or top-dose-only effect; inactive means flat fitted curve, though single readings scatter.

molecular target: Calcium and integrin-binding protein 1 (Homo sapiens) (UniProt Q99828); assay: Primary qHTS for Identification of Calcium Integrin Binding Protein 1 (CIB1) Competitor (AID 1508620); conditions: CIB1-GST / FITC-alphaIIb peptide fluorescence polarization; series mostly up to 114 µM; activity change, negative = inhibition: at the top concentration; further: top concentration of the series differs between compounds
Outline: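 Fluorescence polarization competition: GST-tagged CIB1 (1 uM final) preincubated with compound 15 min at room temperature, then FITC-labelled alphaIIb peptide (100 nM final) added. After 15 min at room temperature, polarization read at Ex 480/Em 540.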
On the % scale 0 is the no-effect control and ±100 the full control effect.

Calcium and integrin-binding protein 1 (Homo sapiens), sequence (Q99828 whole entry, looked up): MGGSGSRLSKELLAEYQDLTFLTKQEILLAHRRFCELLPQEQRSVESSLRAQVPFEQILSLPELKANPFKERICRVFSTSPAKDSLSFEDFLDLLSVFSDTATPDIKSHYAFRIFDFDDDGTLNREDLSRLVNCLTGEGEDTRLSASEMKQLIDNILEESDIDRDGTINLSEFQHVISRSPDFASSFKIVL

| Compound | activity change, negative = inhibition |
| --- | --- |
| O=S(=O)(NCc1ccccc1)c1ccc(O)c2ncccc12 | -12.7% (inactive) |
| N#Cc1nc(Nc2cc(F)cc(F)c2)c2ncn(CCO)c2n1 | 4.55% (inactive) |
| COc1ccc(C2=Nn3c(nnc3-c3ccccc3F)SC2)cc1OCC1CC1 | 4.62% (inactive) |
| CN1C(=O)Cc2cc([S+](=O)([O-])N3CCN([S+](=O)([O-])c4c(F)cccc4F)CC3)ccc21 | -7% (inactive) |
| O=c1c(Nc2ccc(Cl)c(Cl)c2)c(Nc2nnc(-c3ccncc3)s2)c1=O | -14% (inactive) |
| Fc1ccc(Nc2nc(-c3ccncc3)nc3ccccc23)cc1F | -3.73% (inactive) |
| CSc1ccccc1-c1ncc(C)c(NCc2ccc(-c3cccnc3)cc2)n1 | -0.187% (inactive) |
| CCOC(=O)c1nn(-c2ccccc2)c(=O)c2c(N)scc12 | -15.2% (inactive) |
| O=C(c1ccc2c(c1)ncn2-c1ccccc1)N1CCCCC1 | 2.05% (inactive) |
| Cc1sc(NC(=O)Cc2ccc3c(c2)OCO3)nc1-c1ccc2c(c1)CCN2C(=O)c1ccccc1C(F)(F)F | 8.96% (inactive) |
| CCOC(=O)c1ccoc1-c1ccc2ncnc(NCCc3cnc[nH]3)c2c1 | 2.74% (inactive) |
| Cc1cccc(-n2cnc3cc(C(=O)N4CCN(C)CC4)ccc32)c1 | 6.77% (inactive) |
| CCOC(=O)c1cccc(-n2cccc2/C=C2\NC(=O)N(CC(=O)O)C2=O)c1 | 3.97% (inactive) |
| Cc1c(P(=S)(c2ccccc2)c2ccccc2)c2ccccc2n1C(=O)Cc1ccccc1 | 0.757% (inactive) |
| NC(=O)C1CCN(c2nc(-c3cccc(Br)c3)cs2)CC1 | 2.65% (inactive) |
| O=C1CCCC2=C1C(c1[nH]ncc1Cl)NC(=NCc1ccoc1)N2 (configuration not stated) | -1.95% (inactive) |
| O=C1CCCC2=C1C(c1cccnc1Cl)N=C(Nc1nc3ccccc3o1)N2 (configuration not stated) | -12.3% (inactive) |
